Tests used:
Experiment in all cases: DAPPL (digital affinity profiling via proximity ligation, sequencing); 10 mM Tris-HCl pH 7.5, 50 mM NaCl, 1 mM DTT, 4% glycerol, room temperature, 30 min; GST-TFs on glutathione beads, 16-mer random dsDNA library, 0.1% formaldehyde crosslink after washing; high values mean tight binding
Details in all cases: protein: recombinant; tags: N-terminal GST; dsDNA, one strand shown
FLI1 = target: T1, FLI1 (Homo sapiens, UniProt Q01543 1-452)
T1 sequence: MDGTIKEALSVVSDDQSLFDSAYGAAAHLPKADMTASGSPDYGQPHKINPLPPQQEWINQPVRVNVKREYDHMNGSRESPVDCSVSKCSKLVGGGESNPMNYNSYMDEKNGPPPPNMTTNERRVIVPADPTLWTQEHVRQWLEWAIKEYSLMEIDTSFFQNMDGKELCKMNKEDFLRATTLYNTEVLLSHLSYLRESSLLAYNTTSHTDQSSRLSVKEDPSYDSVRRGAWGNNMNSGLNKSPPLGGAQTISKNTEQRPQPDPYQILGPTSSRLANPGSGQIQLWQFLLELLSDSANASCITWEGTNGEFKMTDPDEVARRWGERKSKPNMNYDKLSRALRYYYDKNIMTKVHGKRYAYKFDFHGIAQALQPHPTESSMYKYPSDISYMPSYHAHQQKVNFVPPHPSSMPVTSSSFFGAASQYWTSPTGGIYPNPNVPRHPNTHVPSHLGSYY
Procedure, shortened: (§1)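 Binding signal is each hexamer's read frequency for a factor divided by its frequency in the tag-only sample. The factors were GST-fused human transcription factors from yeast, captured on glutathione beads, DNA-barcoded and pooled with that sample. Pools were incubated with 200 nmole of a random double-stranded 16-mer DNA library in Tris/NaCl/DTT/glycerol buffer at room temperature for 30 min, then washed, crosslinked with 0.1% formaldehyde, proximity-ligated with BsaI/T4 ligase (1 h, 37 °C), PCR-amplified and sequenced on an Illumina NextSeq500.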

ELK1 = target: T2, ELK1 (Homo sapiens, UniProt P19419 1-428)
T2 sequence: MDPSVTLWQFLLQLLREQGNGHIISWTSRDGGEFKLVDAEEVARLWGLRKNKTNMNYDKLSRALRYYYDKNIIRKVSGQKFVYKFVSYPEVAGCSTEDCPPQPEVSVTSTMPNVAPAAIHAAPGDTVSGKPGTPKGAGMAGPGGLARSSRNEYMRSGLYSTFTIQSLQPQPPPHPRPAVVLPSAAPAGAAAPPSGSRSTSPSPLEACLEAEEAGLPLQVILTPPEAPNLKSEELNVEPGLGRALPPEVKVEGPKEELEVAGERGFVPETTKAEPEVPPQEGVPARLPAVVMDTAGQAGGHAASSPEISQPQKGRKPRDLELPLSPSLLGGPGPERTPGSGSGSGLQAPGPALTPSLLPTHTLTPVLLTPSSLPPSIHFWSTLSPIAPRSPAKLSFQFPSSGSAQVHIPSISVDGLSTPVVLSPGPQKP
Procedure, shortened: as §1

GABPA = target: T3, GABPA (Homo sapiens, UniProt Q06546 1-454)
T3 sequence: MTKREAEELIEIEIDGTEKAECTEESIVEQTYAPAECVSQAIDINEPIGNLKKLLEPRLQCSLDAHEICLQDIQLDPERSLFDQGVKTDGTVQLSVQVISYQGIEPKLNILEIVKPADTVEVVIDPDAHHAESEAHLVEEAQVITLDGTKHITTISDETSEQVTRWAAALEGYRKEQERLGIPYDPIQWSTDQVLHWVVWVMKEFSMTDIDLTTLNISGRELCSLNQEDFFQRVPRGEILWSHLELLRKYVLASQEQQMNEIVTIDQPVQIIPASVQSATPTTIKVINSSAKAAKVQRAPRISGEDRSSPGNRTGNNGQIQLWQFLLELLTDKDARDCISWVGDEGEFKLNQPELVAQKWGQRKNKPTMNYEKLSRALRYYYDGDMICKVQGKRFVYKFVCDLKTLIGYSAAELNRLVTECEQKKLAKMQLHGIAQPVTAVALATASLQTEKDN
Procedure, shortened: as §1

ERG = target: T4, ERG (Homo sapiens, UniProt P11308 1-479)
T4 sequence: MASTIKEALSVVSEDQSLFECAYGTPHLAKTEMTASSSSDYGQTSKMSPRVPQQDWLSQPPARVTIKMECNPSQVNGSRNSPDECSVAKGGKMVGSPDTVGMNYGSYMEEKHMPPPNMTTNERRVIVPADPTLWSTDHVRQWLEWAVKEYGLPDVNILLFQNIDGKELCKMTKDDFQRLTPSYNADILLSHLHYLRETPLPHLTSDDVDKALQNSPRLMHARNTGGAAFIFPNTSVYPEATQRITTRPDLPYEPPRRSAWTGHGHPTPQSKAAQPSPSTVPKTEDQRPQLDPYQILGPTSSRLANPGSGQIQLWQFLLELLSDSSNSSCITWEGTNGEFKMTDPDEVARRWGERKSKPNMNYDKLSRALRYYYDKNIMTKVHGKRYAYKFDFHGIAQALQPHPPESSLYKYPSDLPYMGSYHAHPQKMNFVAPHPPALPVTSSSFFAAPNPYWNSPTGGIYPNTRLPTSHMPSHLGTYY
Procedure, shortened: as §1

ELF1 = ELF1 (Homo sapiens, UniProt P32519 1-619)
Procedure, shortened: as §1

EHF = target: T5, EHF (Homo sapiens, UniProt Q9NZC4 1-300)
T5 sequence: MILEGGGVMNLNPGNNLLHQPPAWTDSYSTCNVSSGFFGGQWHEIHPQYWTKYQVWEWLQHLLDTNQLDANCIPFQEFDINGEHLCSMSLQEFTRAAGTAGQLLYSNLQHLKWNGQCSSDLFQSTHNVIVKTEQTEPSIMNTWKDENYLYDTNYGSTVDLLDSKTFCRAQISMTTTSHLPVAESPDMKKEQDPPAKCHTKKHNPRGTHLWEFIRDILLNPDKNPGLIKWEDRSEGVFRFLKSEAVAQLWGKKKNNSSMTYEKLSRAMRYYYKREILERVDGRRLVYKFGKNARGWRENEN
Procedure, shortened: as §1

SPI1 = SPI1 (Homo sapiens, UniProt P17947 1-270)
Procedure, shortened: as §1

SPIB = SPIB (Homo sapiens, UniProt Q01892 1-262)
Procedure, shortened: as §1

ELK3 = target: T6, ELK3 (Homo sapiens, UniProt P41970 1-407)
T6 sequence: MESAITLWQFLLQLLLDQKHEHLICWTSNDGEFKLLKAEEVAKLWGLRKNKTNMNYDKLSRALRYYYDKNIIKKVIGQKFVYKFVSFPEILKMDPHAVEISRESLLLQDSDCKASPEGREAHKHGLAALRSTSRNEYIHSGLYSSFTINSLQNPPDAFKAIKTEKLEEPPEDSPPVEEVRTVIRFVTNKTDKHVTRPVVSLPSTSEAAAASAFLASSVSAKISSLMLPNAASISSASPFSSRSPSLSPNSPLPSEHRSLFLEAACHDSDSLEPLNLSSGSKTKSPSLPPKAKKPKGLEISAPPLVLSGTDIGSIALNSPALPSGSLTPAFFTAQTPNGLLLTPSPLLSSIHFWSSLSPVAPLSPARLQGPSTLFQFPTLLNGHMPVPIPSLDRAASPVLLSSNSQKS
Procedure, shortened: as §1

Sequence of ELF1 (P32519 whole entry): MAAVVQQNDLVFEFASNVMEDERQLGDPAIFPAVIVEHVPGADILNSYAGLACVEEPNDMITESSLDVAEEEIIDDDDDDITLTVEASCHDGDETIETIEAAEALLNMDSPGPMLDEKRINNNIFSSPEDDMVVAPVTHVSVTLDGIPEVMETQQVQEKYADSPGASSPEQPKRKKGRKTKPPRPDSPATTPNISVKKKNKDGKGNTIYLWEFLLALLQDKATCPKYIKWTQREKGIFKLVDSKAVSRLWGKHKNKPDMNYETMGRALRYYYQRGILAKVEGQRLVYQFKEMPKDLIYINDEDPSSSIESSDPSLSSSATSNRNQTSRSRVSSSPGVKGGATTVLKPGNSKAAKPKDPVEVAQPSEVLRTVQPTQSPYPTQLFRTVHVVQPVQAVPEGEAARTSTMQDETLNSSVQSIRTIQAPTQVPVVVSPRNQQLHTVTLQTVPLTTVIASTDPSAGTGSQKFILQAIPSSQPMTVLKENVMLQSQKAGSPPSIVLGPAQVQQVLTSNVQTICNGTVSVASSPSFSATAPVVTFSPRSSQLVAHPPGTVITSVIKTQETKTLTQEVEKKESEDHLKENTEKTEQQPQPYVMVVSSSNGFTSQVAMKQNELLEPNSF
Sequence of SPIB (Q01892 whole entry): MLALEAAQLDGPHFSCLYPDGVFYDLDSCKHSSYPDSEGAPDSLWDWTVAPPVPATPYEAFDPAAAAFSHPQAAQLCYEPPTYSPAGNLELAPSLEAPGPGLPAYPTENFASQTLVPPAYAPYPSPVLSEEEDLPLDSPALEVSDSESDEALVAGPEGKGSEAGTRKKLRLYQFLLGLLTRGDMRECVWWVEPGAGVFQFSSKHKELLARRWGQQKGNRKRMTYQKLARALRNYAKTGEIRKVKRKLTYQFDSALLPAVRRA

## CCCAAT
FLI1
  binding signal: 1.23 fold enrichment (6-mer frequency, TF over GST control)
ELK1
  binding signal: 1.29 fold enrichment (6-mer frequency, TF over GST control)
GABPA
  binding signal: 1.35 fold enrichment (6-mer frequency, TF over GST control)
ERG
  binding signal: 1.24 fold enrichment (6-mer frequency, TF over GST control)
ELF1
  binding signal: 1.29 fold enrichment (6-mer frequency, TF over GST control)
EHF
  binding signal: 1.22 fold enrichment (6-mer frequency, TF over GST control)
SPI1
  binding signal: 1.28 fold enrichment (6-mer frequency, TF over GST control)
SPIB
  binding signal: 1.21 fold enrichment (6-mer frequency, TF over GST control)
ELK3
  binding signal: 1.22 fold enrichment (6-mer frequency, TF over GST control)

## ATGTAA
FLI1
  binding signal: 1.38 fold enrichment (6-mer frequency, TF over GST control)
ELK1
  binding signal: 1.29 fold enrichment (6-mer frequency, TF over GST control)
GABPA
  binding signal: 1.13 fold enrichment (6-mer frequency, TF over GST control)
ERG
  binding signal: 1.29 fold enrichment (6-mer frequency, TF over GST control)
ELF1
  binding signal: 1.23 fold enrichment (6-mer frequency, TF over GST control)
EHF
  binding signal: 1.32 fold enrichment (6-mer frequency, TF over GST control)
SPI1
  binding signal: 1.23 fold enrichment (6-mer frequency, TF over GST control)
SPIB
  binding signal: 1.33 fold enrichment (6-mer frequency, TF over GST control)
ELK3
  binding signal: 1.22 fold enrichment (6-mer frequency, TF over GST control)

## ATACAC
FLI1
  binding signal: 1.18 fold enrichment (6-mer frequency, TF over GST control)
ELK1
  binding signal: 1.19 fold enrichment (6-mer frequency, TF over GST control)
GABPA
  binding signal: 1.25 fold enrichment (6-mer frequency, TF over GST control)
ERG
  binding signal: 1.25 fold enrichment (6-mer frequency, TF over GST control)
ELF1
  binding signal: 1.19 fold enrichment (6-mer frequency, TF over GST control)
EHF
  binding signal: 1.22 fold enrichment (6-mer frequency, TF over GST control)
SPI1
  binding signal: 1.23 fold enrichment (6-mer frequency, TF over GST control)
SPIB
  binding signal: 1.23 fold enrichment (6-mer frequency, TF over GST control)
ELK3
  binding signal: 1.21 fold enrichment (6-mer frequency, TF over GST control)

## TTCCCA
FLI1
  binding signal: 1.18 fold enrichment (6-mer frequency, TF over GST control)
ELK1
  binding signal: 1.3 fold enrichment (6-mer frequency, TF over GST control)
GABPA
  binding signal: 1.2 fold enrichment (6-mer frequency, TF over GST control)
ERG
  binding signal: 1.3 fold enrichment (6-mer frequency, TF over GST control)
ELF1
  binding signal: 1.3 fold enrichment (6-mer frequency, TF over GST control)
EHF
  binding signal: 1.34 fold enrichment (6-mer frequency, TF over GST control)
SPI1
  binding signal: 1.28 fold enrichment (6-mer frequency, TF over GST control)
SPIB
  binding signal: 1.34 fold enrichment (6-mer frequency, TF over GST control)
ELK3
  binding signal: 1.17 fold enrichment (6-mer frequency, TF over GST control)

## CGTACT
FLI1
  binding signal: 1.2 fold enrichment (6-mer frequency, TF over GST control)
ELK1
  binding signal: 1.17 fold enrichment (6-mer frequency, TF over GST control)
GABPA
  binding signal: 1.19 fold enrichment (6-mer frequency, TF over GST control)
ERG
  binding signal: 1.16 fold enrichment (6-mer frequency, TF over GST control)
ELF1
  binding signal: 1.27 fold enrichment (6-mer frequency, TF over GST control)
EHF
  binding signal: 1.18 fold enrichment (6-mer frequency, TF over GST control)
SPI1
  binding signal: 1.11 fold enrichment (6-mer frequency, TF over GST control)
SPIB
  binding signal: 1.12 fold enrichment (6-mer frequency, TF over GST control)
ELK3
  binding signal: 1.26 fold enrichment (6-mer frequency, TF over GST control)

## AATTAC
FLI1
  binding signal: 1.24 fold enrichment (6-mer frequency, TF over GST control)
ELK1
  binding signal: 1.19 fold enrichment (6-mer frequency, TF over GST control)
GABPA
  binding signal: 1.26 fold enrichment (6-mer frequency, TF over GST control)
ERG
  binding signal: 1.25 fold enrichment (6-mer frequency, TF over GST control)
ELF1
  binding signal: 1.26 fold enrichment (6-mer frequency, TF over GST control)
EHF
  binding signal: 1.33 fold enrichment (6-mer frequency, TF over GST control)
SPI1
  binding signal: 1.35 fold enrichment (6-mer frequency, TF over GST control)
SPIB
  binding signal: 1.35 fold enrichment (6-mer frequency, TF over GST control)
ELK3
  binding signal: 1.24 fold enrichment (6-mer frequency, TF over GST control)

## TTACCA
FLI1
  binding signal: 1.12 fold enrichment (6-mer frequency, TF over GST control)
ELK1
  binding signal: 1.06 fold enrichment (6-mer frequency, TF over GST control)
GABPA
  binding signal: 1.04 fold enrichment (6-mer frequency, TF over GST control)
ERG
  binding signal: 1.11 fold enrichment (6-mer frequency, TF over GST control)
ELF1
  binding signal: 1.13 fold enrichment (6-mer frequency, TF over GST control)
EHF
  binding signal: 1.03 fold enrichment (6-mer frequency, TF over GST control)
SPI1
  binding signal: 1.11 fold enrichment (6-mer frequency, TF over GST control)
SPIB
  binding signal: 1.12 fold enrichment (6-mer frequency, TF over GST control)
ELK3
  binding signal: 1.14 fold enrichment (6-mer frequency, TF over GST control)

From article PMC7862700, “An all-to-all approach to the identification of sequence-specific readers for epigenetic DNA modifications on cytosine”
